High-throughput results deposited in PubChem by several laboratories.
The list is not random: actives were taken first. Their share in the collection is about 1.1%.
p97 ATPase inh = inhibitors of human p97 ATPase; recombinant p97 ATPase, Kinase-Glo ATP luminescence, 3 h; P55072; AID 1481; inhibition, % at 8 µM; 220,000 compounds, 0.42% hits; in the data active means inhibition above about 15%;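 further: 0% = DMSO vehicle and 100% = wells lacking enzyme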
UBC9 SUMO inh = SUMOylation inhibition; P63279; inhibition, % at 35 µM; AID 2006; HTRF SUMOylation assay, SAE1/SAE2 + UBC9, in vitro; 290,000 compounds, 0.36% hits; in the data active means inhibition above about 50%, passing the limit was not always enough
Target sequence (P63279 whole entry, looked up): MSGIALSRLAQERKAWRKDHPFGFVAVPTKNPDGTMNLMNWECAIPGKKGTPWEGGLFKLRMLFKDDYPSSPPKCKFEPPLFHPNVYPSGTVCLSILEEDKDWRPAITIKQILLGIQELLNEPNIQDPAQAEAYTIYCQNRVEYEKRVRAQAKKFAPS
S1P3 antag = S1P3 (human) receptor antagonism. Q99500. inhibition, % at 4.98 µM. 170,000 compounds, 0.27% hits. CHO S1P3 NFAT-BLA reporter, FRET fluorescence, antagonist mode;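 active means inhibition above the plate cutoff, the mean inhibition of test wells on that plate plus 3 SD, cut at about 28% in these data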;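 further: cells challenged with S1P at its EC80 of 0.8 µM; blue over green emission ratio from cleaved BLA substrate after 4 h stimulation; 0% = S1P-stimulated wells and 100% = unstimulated DMSO-only wells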
Target sequence (Q99500 whole entry, looked up): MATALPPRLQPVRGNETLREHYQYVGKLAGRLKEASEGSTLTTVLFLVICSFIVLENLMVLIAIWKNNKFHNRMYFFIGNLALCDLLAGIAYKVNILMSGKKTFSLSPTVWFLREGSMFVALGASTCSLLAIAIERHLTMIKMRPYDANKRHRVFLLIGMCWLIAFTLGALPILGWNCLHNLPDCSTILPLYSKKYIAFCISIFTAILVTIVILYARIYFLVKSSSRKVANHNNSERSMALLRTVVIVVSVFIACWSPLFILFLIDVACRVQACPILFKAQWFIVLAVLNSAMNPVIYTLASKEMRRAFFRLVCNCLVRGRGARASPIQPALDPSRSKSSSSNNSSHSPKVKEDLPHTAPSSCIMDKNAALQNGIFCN
S1P4 agonist = activates the human S1P4 receptor. O95977. S1P4-expressing cell line, agonist reporter assay. activation, % at 4.98 µM. 220,000 compounds, 0.35% hits. AID 1509; in the data active means activation above about 11%;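 further: 0% = DMSO vehicle and 100% = reference agonist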
Redox H2O2 prof = compounds producing H2O2 with reducing agent – biochemical, NIH compound library profiling, artefact control for MLSCN library redox annotation, primary screen | activation, % at 10 µM | DTT-dependent redox cycling H2O2, phenol red/HRP absorbance; 100% = 100 µM peroxide control, 0% = buffer | 200,000 compounds, 0.03% hits;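 active means activation of at least 50% relative to the plate's high and low controls in the primary single-dose screen; inactive means activation below 50%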;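 further: compound incubated with DTT at 0.8 mM final as the reducing agent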
S1P4 antag = blocks the human S1P4 receptor | 220,000 compounds, 0.26% hits | inhibition, % at 4.98 µM | O95977 | S1P4-expressing cells, antagonist mode, reporter read-out; in the data active means inhibition above about 29%;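 further: 0% = wells stimulated with agonist and 100% = vehicle wells without agonist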
S1P4 ag conf = human S1P4 agonism, confirmation; shares compounds with S1P4 agonist; S1P4 agonist cell-based reporter assay; activation, % at 4.98 µM; 740 compounds, 7% hits; in the data active means activation above about 12%;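 further: 0% = vehicle and 100% = full reference agonist response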
S1P1 agonist = counter-screen for S1P4 agonists: agonists of human S1P1; shares compounds with S1P4 agonist; S1P1 agonist cell-based assay, activation; activation, % at 4.98 µM; 740 compounds, 4% hits; AID 1563; in the data active means activation above about 21%;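 further: 0% = vehicle wells and 100% = reference agonist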
Starred values were filed as active, the others as inactive; . = no result given.

SMILES	p97 ATPase inh	UBC9 SUMO inh	S1P3 antag	S1P4 agonist	Redox H2O2 prof	S1P4 antag	S1P4 ag conf	S1P1 agonist
OCCOCCNc1ncnc2c1cnn2-c1ccc(Cl)cc1	6.6	-3.0	.	67.8*	-0.3	10.1	0.2	7.8
CCOC(=O)NC(O)C(=O)c1ccc(F)cc1 (configuration not stated)	1.3	10.6	-5.2	-0.5	-0.1	6.7	.	.
CCCCNC(=O)Cc1ccc(Br)cc1	2.4	1.1	-11.8	13.2*	-0.5	-14.8	-1.9	-2.6
COCc1cc(/C=N\NC(=O)Cc2ccc(OC)cc2)ccc1OC	0.6	5.8	7.0	0.1	0.2	-4.1	.	.
COc1ccc(/C=C2\CC/C(=C\c3ccc(OC)c(OC)c3)C2=O)cc1OC	-3.1	4.1	-4.9	0.1	2.2	5.8	.	.
CCOC(=O)N1CCC(N2Cc3cccc(C(=O)Nc4ccc(CC)cc4)c3C2=O)CC1	-8.2	-3.8	.	11.7*	-1.7	-9.4	-2.7	-3.4
Cn1c(O)c(N=NC(=S)Nc2ccccc2F)c2cc(S(=O)(=O)N3CCOCC3)ccc21	5.7	8.6	0.9	17.1*	-0.4	15.4	-1.5	-1.3
CC1CCCN(CCCNC(=O)c2ccc3c(c2)N(Cc2ccccc2F)C(=O)c2ccccc2S3(=O)=O)C1 (configuration not stated)	.	7.3	.	.	.	.	.	.
CCCOc1ccccc1C1C(C(=O)OC)=CN(C(C)C)C=C1C(=O)OC	4.1	23.0	-1.7	18.0*	-0.4	-8.2	2.8	4.9
CC(/C=N/Nc1ncc(C)c(=O)[nH]1)=C\c1ccccc1	5.7	-9.2	13.7	0.6	-1.9	5.6	.	.
CC(=O)Nc1ccc(C(=O)N/N=C/c2ccccc2OCc2ccccc2)cc1	12.5	-15.1	0.9	18.6*	0.0	3.5	-1.5	-4.2
O=C(CSc1nnc(NC(=O)Cc2ccccc2)s1)NCc1ccco1	1.6	19.7	-11.0	16.6*	-0.4	2.8	-2.8	-3.2
CS(=O)(=O)N1CCc2cc(C(=O)N3CCOCC3)ccc21	10.2	21.2	-6.8	26.9*	0.8	1.6	-1.6	-3.5
COc1ccccc1OCC(=O)NCc1nc(-c2ccccc2)no1	0.8	15.9	0.3	76.5*	-0.5	-9.5	-0.5	1.1
Cc1csc(NC(=O)CCc2c(C)nc3cc(-c4ccc(Cl)cc4)nn3c2C)n1	-7.2	11.3	-21.1	196.3*	-0.4	2.4	-0.4	1.0
COc1ccc(OCCOCCOc2ccc(C)cc2[N+](=O)[O-])cc1	-6.0	-7.4	0.2	30.4*	-0.3	-19.2	0.1	-5.2
N#Cc1cc2c(=O)n3ccccc3nc2n(-c2ccccc2Cl)c1=O	2.5	26.6	-47.8	28.3*	-0.4	-52.0	15.6*	29.2*
CC1C2=C(CC(C)(C)CC2=O)NC2=C1C(=O)CC(C)(C)C2	7.7	20.0	-8.8	17.7*	2.6	-4.5	7.5	7.6
Oc1ccc(-n2cnnn2)cc1	-1.7	-14.7	.	30.4*	-2.6	5.5	-1.7	-9.3
CCOC(=O)c1c(-n2c(C)cc(C=O)c2C)sc2c1CCCC2	3.5	-2.0	.	16.1*	-6.6	-11.8	21.1*	-7.4
COc1ccc(OC)c(S(=O)(=O)NC(N)=NCCc2ccccc2OC)c1	2.1	1.1	-21.5	23.1*	-1.4	2.3	-1.4	-5.4
CC(=O)O[C@@H]1[C@@]2(C)O[C@H]2CC[C@]23O[C@H]2[C@H](OC3=O)C2=C(C)C(=O)O[C@@]21O	-1.6	4.8	-18.7	1.5	-0.3	0.1	.	.
Cc1ccc(N(C(=O)CNC(=O)c2ccco2)C(C(=O)NC2CCCC2)c2cccnc2)c(C)c1 (configuration not stated)	.	8.5	.	.	.	.	.	.
CCCN1CCN(CCNC(=O)Nc2cc(C)ccc2C)CC1	.	4.9	.	.	.	.	.	.
O=C(CC1SC(=NCc2ccccc2)NC1=O)Nc1ccccc1 (configuration not stated)	3.4	1.6	2.3	0.1	0.5	-11.1	.	.
SMILES	p97 ATPase inh	UBC9 SUMO inh	S1P3 antag	S1P4 agonist	Redox H2O2 prof	S1P4 antag	S1P4 ag conf	S1P1 agonist
CC(Nc1ccc2c(c1)OCCO2)C(=O)N1c2ccccc2CC1C (configuration not stated)	1.6	-8.7	-2.6	15.5*	0.1	-7.7	29.3*	-1.3
Cc1cc(C(=O)CSc2nc3ccccc3c(=O)[nH]2)c(C)n1CC1CCCO1 (configuration not stated)	5.1	7.5	11.9	52.7*	-0.2	-7.6	-0.1	7.6
COc1cccc2cc(-c3ccccc3)c(=O)oc12	2.5	5.2	-21.2	0.8	-0.2	-14.5	.	.
CC1CCc2nc(N)c(C#N)c(-c3ccncc3)c2C1 (configuration not stated)	4.6	17.6	1.2	0.1	1.1	-4.1	.	.
COc1ccc(C(C(=O)NC2CCCC2)N(C(=O)c2ccco2)c2cc3c(cc2C(C)=O)OCO3)cc1 (configuration not stated)	.	-3.4	.	.	.	.	.	.
CC(NC(=S)NCCCN1CCOCC1)C12CC3CC(CC(C3)C1)C2 (configuration not stated)	-3.2	-5.8	-17.9	-0.9	-0.8	0.6	.	.
CC(C)NC(=O)C1CCN(C(=O)c2cc3sccc3n2Cc2ccc(F)cc2)CC1	2.9	11.9	-1.6	16.0*	2.1	1.7	0.3	6.9
COc1ccc(C(O)C(CN2CCOCC2)c2ccccc2)cc1F (configuration not stated)	-5.4	-3.5	-0.2	2.1	1.6	2.4	.	.
Cc1ccc(NC(=S)N2CCOCC2)cc1	9.1	-3.1	-7.0	0.2	0.5	-9.9	.	.
Cc1cc(C)nc(/N=C(\N)Nc2cccc([N+](=O)[O-])c2)n1	0.3	1.4	-5.2	11.6*	-0.2	-11.0	-1.4	-1.5
CCCCOc1ccccc1C1C(C(=O)OC)=CN(CC)C=C1C(=O)OC	-9.9	18.2	-53.3	11.6*	-0.5	-2.9	3.4	12.7
COc1ccc(CN2C(=O)c3cccnc3C2Nc2cc(Cl)ccc2OC)cc1 (configuration not stated)	3.2	32.5	27.3	0.7	-2.0	0.3	.	.
O=C(N/N=C/c1ccccc1)C(=O)N/N=C/c1ccccc1	.	17.6	.	.	.	.	.	.
CCOC(=O)CN1C(=O)C(C)(C)Oc2ccc(C(=O)NC(C)(C)CC)cc21	-7.0	-2.6	-10.5	27.9*	1.8	-12.5	-1.6	3.3
CC(=O)c1cccc(OCC(O)CN2CCN(C(=O)c3ccco3)CC2)c1 (configuration not stated)	.	-0.6	.	.	.	.	.	.
CCCCC(=O)NC(Nc1ccc(C)cn1)(C(=O)OCC)C(F)(F)F (configuration not stated)	-0.7	12.0	.	17.7*	1.9	-5.7	-1.4	-3.8
CCOC(=O)c1c(NC(=O)COC(=O)c2cc(OC)c(OC)cc2[N+](=O)[O-])sc(C)c1C	7.2	6.8	-8.2	16.5*	0.5	-8.4	-1.4	1.6
COc1cc(NCc2ccccc2O)c2ncccc2c1	3.9	7.1	-3.2	1.7	.	12.4	.	.
